# Source: the supplement of paper PMC8047044
# Where a name gives a salt, the structure may show the parent alone. ± gives the standard deviation of the averaged measurements.
# System: Neuro-2a
# Assay: neurite formation score, plate-normalized to DMSO control mean 5.04 (score (0-8 scale)); higher = more or longer neurites
# Conditions: 0.1 µM
# Method: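 Neuro-2a mouse neuroblastoma cells in PLL-coated 96-well plates were pre-treated for 1 h in DMEM(+) with each kinase inhibitor at 0.1 µM, then switched to serum-free DMEM(-) with inhibitor to induce neurite outgrowth and fixed about 2-3 h later. Three blinded observers scored neurite formation from 0 (no neurites) to 8 (long neurites on almost all cells).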
row,Structure (SMILES),neurite formation score
1,CC(C)(O)CC(=O)NCCn1ccc2ncnc(Nc3ccc(Oc4cccc(C(F)(F)F)c4)c(Cl)c3)c21,4.42
2,CCc1cnn2c(NCc3ccc[n+]([O-])c3)cc(N3CCCC[C@H]3CCO)nc12,3.42
3,Nc1ccc(-c2ccc3ncc4ccc(=O)n(-c5cccc(C(F)(F)F)c5)c4c3c2)cn1 [Torin 2],3.42
4,CCNC(=O)Nc1ccc(-c2nc3c(c(N4CCOC[C@@H]4C)n2)CCN(C2COC2)C3)cc1,3.71
5,O=C(NCCCNc1nc(Nc2cccc(CN3CCOCC3)c2)ncc1C1CC1)C1CCC1,5.25
6,Nc1nc(Nc2ccc3c(c2)CCC(N2CCCC2)CC3)nn1-c1cc2c(nn1)-c1ccccc1CCC2 (stereo not given),4.54
7,O=C(Nc1nc2cccc(-c3ccc(CN4CCS(=O)(=O)CC4)cc3)n2n1)C1CC1,5 ± 0.35
8,CCNc1nc(Nc2cc(F)c(C(=O)N3CCOCC3)cc2OC)ncc1C(F)(F)F,3.75
9,CCCCCCCCCCCCCCCc1cccc(O)c1C(=O)O [Anacardic acid],4.92
10,O=C(NOCC1CC1)c1ccc(F)c(F)c1Nc1ccc(I)cc1Cl,4.71
11,CCN1C(=CC(C)=O)Sc2ccc(OC)cc21,4.92
12,Cc1ccc(NC(=O)c2ccc(CN3CCN(C)CC3)cc2)cc1Nc1nc(-c2cccnc2)cs1 [Masitinib (AB1010)],4.38
13,Cc1nc(Nc2cnn(C3CCNCC3)c2)nc2c1N(C)C(=O)c1cc3ccccc3cc1N2C,4.25
14,COc1cc(Nc2c(C#N)cnc3cc(OCCCN4CCN(C)CC4)c(OC)cc23)c(Cl)cc1Cl [Bosutinib (SKI-606)],2.71
15,O=C1NC(=O)/C(=C\c2ccc3nccnc3c2)S1,5.09
16,CN(C)CCCn1cc(C2=C(c3c[nH]c4ccccc34)C(=O)NC2=O)c2ccccc21,5.54
17,OCCn1cc(-c2ccc3c(c2)CC/C3=N\O)c(-c2ccncc2)n1,4.58
18,Oc1ccc2ccccc2c1SSc1c(O)ccc2ccccc12,5.42
19,COc1cc(Nc2ncc(F)c(Nc3ccc4c(n3)NC(=O)C(C)(C)O4)n2)cc(OC)c1OC,4.58
20,Cc1c(CN2CCN(C(=O)[C@H](C)O)CC2)sc2c(N3CCOCC3)nc(-c3cnc(N)nc3)nc12,4.42

row,Structure (SMILES),neurite formation score
1,N#CC[C@H](C1CCCC1)n1cc(-c2ncnc3[nH]ccc23)cn1 [Ruxolitinib phosphate],4.92
2,COc1cc(CCc2cc(NC(=O)c3ccc(N4CC(C)NC(C)C4)cc3)n[nH]2)cc(OC)c1 (stereo not given),4.21
3,Oc1cccc(-c2nc(N3CCOCC3)c3oc4ncccc4c3n2)c1,4.04
4,CCN1CCN(Cc2ccc(Nc3ncc(F)c(-c4cc(F)c5nc(C)n(C(C)C)c5c4)n3)nc2)CC1,3.04
5,COc1cc(C(=O)NC2CCN(C)CC2)ccc1Nc1ncc2c(n1)N(C1CCCC1)CC(F)(F)C(=O)N2C,4.25
6,COc1cc2nccc(Oc3ccc(NC(=O)C4(C(=O)Nc5ccc(F)cc5)CC4)cc3)c2cc1OC,4.38
7,O=c1cc(CN2CCOCC2)occ1OCCCCCSc1ccnc2cc(C(F)(F)F)ccc12,5.75
8,"Cc1[nH]c(/C=C2\C(=O)Nc3ccccc32)c(C)c1CCC(=O)O [TSU-68 (SU6668,Orantinib)]",4.54
9,C#Cc1cccc(Nc2ncnc3cc(OC)c(OCCCCCCC(=O)NO)cc23)c1,4.25
10,N#Cc1c(NC(=O)c2cccc3ccccc23)sc2c1CCCC2,0.751
11,c1cn2cc(-c3ccc4cn[nH]c4c3)nc(Nc3ccc(N4CCOCC4)cc3)c2n1,5.08
12,COc1c(C)c(C(=O)c2ccc(N)c(C(=O)O)c2)n2ccccc12,5.25
13,COc1ccc(-c2nc(N3CCOCC3)c3sc(CN(C)c4ncc(C(=O)NO)cn4)cc3n2)cn1,3.58
14,CCN(CCO)CCCOc1ccc2c(Nc3cc(CC(=O)Nc4cccc(F)c4)[nH]n3)ncnc2c1 [Barasertib (AZD1152-HQPA)],4.58
15,O=C(NOCC(O)CO)c1cc(Br)c(F)c(F)c1Nc1ccc(I)cc1F (stereo not given),4.88
16,Cc1cn(-c2cc(NC(=O)c3ccc(C)c(Nc4nccc(-c5cccnc5)n4)c3)cc(C(F)(F)F)c2)cn1 [Nilotinib(AMN-107)],5.21
17,CNC(=O)c1cc(Oc2ccc(NC(=O)Nc3ccc(Cl)c(C(F)(F)F)c3)c(F)c2)ccn1 [Regorafenib monohydrate],5.25
18,Cc1ccc(Nc2nccc(N(C)c3ccc4c(C)n(C)nc4c3)n2)cc1S(N)(=O)=O [Pazopanib Hydrochloride],4.88
19,CN(C)C1CCN(C(=O)c2ccc(NC(=O)Nc3ccc(-c4nc(N5CCOCC5)nc(N5CCOCC5)n4)cc3)cc2)CC1,3.09
20,Cn1c(Nc2ccc(C(F)(F)F)cc2)nc2cc(Oc3ccnc(-c4ncc(C(F)(F)F)[nH]4)c3)ccc21,4.88
